Test results taken from PubChem BioAssay (NCATS).
Results filed as inconclusive are left out. The source made the active and inactive calls. Unless noted, calls follow the shape of the dose curve; as a rule, active = well fitted curve in the direction sought with a large enough effect; inconclusive = small, poorly fitted or top-dose-only effect, or another doubt; inactive = no such curve, though single readings can be large; an effect the other way counts as inactive or inconclusive.

Tests used:
[1] = system: Zika virus NS2B-NS3 protease (linked construct); assay: Primary screen NINDS Rhodamine qHTS for Zika virus inhibitors (AID 1347160); also: potency is read from the fitted curve at half-maximal effect; nearly all actives have a fitted effect of over 55% in size
In short: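 Percent inhibition, normalized to uninhibited and enzyme-free controls, is fitted to a 4-parameter Hill equation. Fluorescence change comes from a 15-min cleavage of 1.5 microM bis-peptide Rhodamine110 substrate by 25 nM linked NS2B-NS3 at room temperature.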

[2] = HPAF-II Cancer Cell Toxicity qHTS against the NCATS CANVASS Library (AID 1347346); also: series mostly up to about 38 µM; % is scaled to controls: 0 for no effect and ±100 for the full control effect; nearly all actives have a fitted effect of over 55% in size
In short: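 HPAF-II cells were seeded at 1000 cells/well, allowed to settle for 4 h at 37 degrees C, then exposed to compounds in an 11-point series for 72 h. Viability was read by CellTiter-Glo luminescence.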

[3] = OV-SAHO Cancer Cell Toxicity qHTS against the NCATS CANVASS Library (AID 1347348); also: series mostly up to about 38 µM; % is scaled to controls: 0 for no effect and ±100 for the full control effect; nearly all actives have a fitted effect of over 55% in size
In short: (§1)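 ATP content after 72 h treatment, detected by CellTiter-Glo luminescence (15min room-temperature development), reflects cell viability. Wells contained 1000 cells and received compounds at 11 concentrations.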

[4] = Panc-1005 Cancer Cell Toxicity qHTS against the NCATS CANVASS Library (AID 1347349); also: series mostly up to about 38 µM; % is scaled to controls: 0 for no effect and ±100 for the full control effect; nearly all actives have a fitted effect of over 60% in size
In short: as §1

[5] = U-118MG Cancer Cell Toxicity qHTS against the NCATS CANVASS Library (AID 1347351); also: series mostly up to about 38 µM; % is scaled to controls: 0 for no effect and ±100 for the full control effect
In short: as §1

[6] = A2780 Cisplatin Sensitive Ovarian Cancer Cell Toxicity qHTS against the NCATS CANVASS Library (AID 1347353); also: nearly all actives have a fitted effect of over 60% in size
In short: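 A2780 cisplatin-sensitive cells (750 per well) were seeded, left 4 h at 37 °C, then pin-dosed in an 11-point series. After 72 h at 37 °C/5% CO2, viability was measured as ATPLite luminescence.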

[7] = UWB1.289-WTBRCA1 Cancer Cell Toxicity qHTS against the NCATS CANVASS Library (AID 1347354)
In short: (§2)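 Cells were seeded at 1000 per well and allowed to settle 4 hours at 37 degrees C before pin transfer of compounds as an 11-point series. Viability was read by CellTiter-Glo luminescence after 72 hours' exposure.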

[8] = HEK-293 Cancer Cell Toxicity qHTS against the NCATS CANVASS Library (AID 1347355); also: series mostly up to about 46 µM; % is scaled to controls: 0 for no effect and ±100 for the full control effect; nearly all actives have a fitted effect of over 65% in size
In short: as §2

[9] = HPAF-II 24hr Apoptosis Induction qHTS against the NCATS CANVASS Library (AID 1347356); also: 0% is about no effect
In short: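 HPAF-II cells (500/well) in DMEM + 10% FBS were treated with an 11-point compound series for 24 hours at 37 degrees C. Caspase-3/7 activity was then read by Caspase-Glo DEVD luminescence after 15 min.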

[10] = HEK293 24hr Apoptosis Induction qHTS against the NCATS CANVASS Library (AID 1347359); also: 0% is about no effect
In short: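 Caspase-3/7 activation measured as luminescence from the DEVD-based Caspase-Glo reagent, 15 min at room temperature, following 24-hour compound treatment of HEK293 cells.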

[11] = HPAF-II 18hr Apoptosis Induction qHTS against the NCATS CANVASS Library (AID 1347360); also: 0% is about no effect
In short: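 HPAF-II cells at 500/well were exposed for 18 h at 37 C to an 11-point compound series. Caspase-3/7 activity was read by Caspase-Glo luminescence after 15 min at RT.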

[12] = HEK293 12hr Apoptosis Induction qHTS against the NCATS CANVASS Library (AID 1347361); also: 0% is about no effect
In short: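 HEK293 cells (500/well) were exposed to an 11-point qHTS concentration series for 12 hours at 37 degrees C. Caspase-3/7 activity was then read by DEVD-substrate luciferase luminescence after 15 min at room temperature.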

[13] = molecular target: Luciferin 4-monooxygenase (Photinus pyralis) (UniProt P08659); assay: Firefly luciferase counterscreen qHTS: Assay Interference Panel against the NCATS CANVASS Library (AID 1347363); also: series mostly up to about 57 µM; 0% is about no effect
In short: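 Luminescence inhibition readout: compounds (11-point qHTS) sat 15 min at room temperature with substrate mix (0.013 mM luciferin and ATP), then firefly luciferase was added and signal read 5 min later.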

[14] = KB-8-5-11 Cancer Cell Toxicity qHTS against the NCATS CANVASS Library (AID 1347364); also: nearly all actives have a fitted effect of over 75% in size
In short: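 KB-8-5-11 cells (500/well) in DMEM + 10% FBS were exposed to compounds in an 11-point qHTS series for 72 hr at 37C, 5% CO2. Viability was read by CellTiter-Glo luminescence.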

[15] = KB-3-1 Cancer Cell Toxicity qHTS against the NCATS CANVASS Library (AID 1347366); also: series mostly up to about 46 µM; % is scaled to controls: 0 for no effect and ±100 for the full control effect; nearly all actives have a fitted effect of over 75% in size
In short: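 KB-3-1 cells (500/well) in DMEM with 10% FBS were exposed to compounds for 72 h at 37C. Viability was read by CellTiter-Glo luminescence.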

[16] = qHTS for ATAD5 Agonist screened against the NCATS CANVASS Library (AID 1347367);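 also: luciferase reporter driven by ATAD5 which rises upon DNA damage; 0% is about no effect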
In short: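 Luciferase reporter under ATAD5 control, stably integrated in HEK293T cells (2000/well). Compounds (11 points) incubated 16 h at 37C; viability read first by CellTiter-Fluor, then luminescence reporting ATAD5 activation. MMS positive control.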

[17] = G06 Cancer Cell Toxicity qHTS against the NCATS CANVASS Library (AID 1347368); also: series mostly up to about 46 µM; % is scaled to controls: 0 for no effect and ±100 for the full control effect; nearly all actives have a fitted effect of over 60% in size
In short: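 G06 dog glioma cells seeded at 500 cells/well were exposed to compounds (11-point qHTS series) for 72 hr at 37C, 5% CO2; viability read as ATP content by CellTiterGlo luminescence.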

[18] = MCF7 Cancer Cell Toxicity qHTS against the NCATS CANVASS Library (AID 1347369); also: series mostly up to about 46 µM; % is scaled to controls: 0 for no effect and ±100 for the full control effect
In short: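 MCF7 cells (500/well) were exposed 72 h at 37 °C to compounds in an 11-point series. Viability was read as ATP content by CellTiterGlo luminescence.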

[19] = J3T Cancer Cell Toxicity qHTS against the NCATS CANVASS Library (AID 1347371);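 also: J3T is a canine glioma cancer cell line seeded at 500 cells per well; series mostly up to about 46 µM; % is scaled to controls: 0 for no effect and ±100 for the full control effect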
In short: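 J3T dog glioma cells (500 cells/well) were exposed to compounds in an 11-point series for 72 hr at 37C, 5% CO2. Cytotoxicity was read as ATP content by CellTiterGlo luminescence.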

[20] = molecular target: Nuclear receptor subfamily 1 group I member 3 (Homo sapiens) (UniProt Q14994); assay: qHTS for Constitutive Androstane Receptor (CAR) Antagonist screened against the NCATS CANVASS Library (AID 1347372);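 also: cells stimulated with 50 nM CITCO agonist so inhibition reflects antagonism; series mostly up to about 46 µM; % is scaled to controls: 0 for no effect and ±100 for the full control effect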
In short: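 HepG2-CYP2B6-hCAR double-stable cells plated, 4hr attach; cpd pin-transferred; CITCO 50 nM final; 24hr 37C/5% CO2; CellTiter-Fluor 1hr (fluorescence), then ONE-Glo luminescence.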

[21] = molecular target: Nuclear receptor subfamily 1 group I member 3 (Homo sapiens) (UniProt Q14994); assay: qHTS for Constitutive Androstane Receptor (CAR) Agonist screened against the NCATS CANVASS Library (AID 1347373);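 also: every well also contained 1.5 µM PK11195 alongside the test compound; 0% is about no effect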
In short: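 HepG2 cells stably expressing hCAR and a CYP2B6-2.2kb luciferase reporter were treated for 24hr at 37C with compounds (11-point qHTS) in the presence of 1.5uM PK11195. Reporter activation was read by ONE-Glo luminescence.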

[22] = qHTS for Hypoxia signaling pathway (HIF-1) antagonists against the NCATS CANVASS Library (AID 1347374);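 also: HRE-bla ME-180 cells stimulated with cobalt chloride to stabilize HIF-1alpha; series mostly up to about 38 µM; % is scaled to controls: 0 for no effect and ±100 for the full control effect; nearly all actives have a fitted effect of over 60% in size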
In short: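 HRE-bla ME-180 cells (2,000/well, 0.5% dialyzed FBS) were pre-incubated 5 h, then given an 11-point compound series plus CoCl2 (60 uM solution as added) for 17 h at 37C. CCF4 β-lactamase read (ex 405, em 460/530 nm) after 2 h at RT.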

[23] = qHTS for Hypoxia signaling pathway (HIF-1) agonists against the NCATS CANVASS Library (AID 1347375); also: 0% is about no effect
In short: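 HRE-bla ME-180 cells (beta-lactamase reporter under hypoxia responsive element) in 0.5% dialyzed FBS medium, 5 h at 37C, then compound 17 h, 11-point qHTS series. CCF4-AM FRET substrate 2 h RT; 460/530 nm emission read.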

[24] = 10-beta competent E. coli microbial cell viability qHTS against the NCATS CANVASS Library (AID 1347376); also: series mostly up to about 46 µM; 0% is about no effect
In short: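 10-beta competent E. coli (0.9 OD culture diluted to 0.2 OD) exposed to compounds in an 11-point qHTS series, incubated overnight at 37C, 5% CO2. Viability read as ATP by BacTiter-Glo luminescence after 20 min at room temperature.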

[25] = DH5-alpha competent E. coli microbial cell viability qHTS against the NCATS CANVASS Library (AID 1347377); conditions: outcome: dose series up to 46.1 µM; also: 0% is about no effect
In short: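 DH5-alpha E. coli suspension (0.9 OD culture diluted to 0.2 OD) exposed to compounds in an 11-point series, overnight at 37C, 5% CO2. Viability read as ATP by BacTiter-Glo luminescence after 20 min at room temperature.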

[26] = qHTS for Inflammasome Signaling Inhibitors: IL-1-beta AlphaLISA screen against the NCATS CANVASS Library (AID 1347379);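 also: human THP-1 cells primed with LPS then triggered with ATP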
In short: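 Human THP-1 cells were pretreated 1 hr at 37 °C with compounds (up to 57.5 uM final), then stimulated with LPS (250 ng/mL final) and ATP (1.25 mM final). Secreted IL-1B was read by AlphaLISA after 16 hr.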

[27] = Inflammasome Signaling qHTS Counterscreen: IL-1-beta AlphaLISA counterscreen against the NCATS CANVASS Library (AID 1347381);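 also: cell-free check with purified IL-1β in medium and no THP-1 cells; series mostly up to about 57 µM; 0% is about no effect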
In short: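 To flag interference with the AlphaLISA read-out, a known amount of purified IL-1-beta (4 pg) replaced cell supernatant. Detection used anti-IL-1-beta acceptor beads, biotinylated antibody and streptavidin donor beads at room temperature.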

[28] = qHTS for Activators of p53 Stress Response Pathway screened against the NCATS CANVASS Library (AID 1347388); also: 0% is about no effect
In short: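 Beta-lactamase reporter driven by p53 response elements in HCT-116 cells, read as the 460 nm/530 nm emission ratio after CCF4 loading, following 16 h of exposure to an 11-point series. Cell viability was measured in the same wells by CellTiter-Glo luminescence.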

[29] = Secretion counterscreen for inhibitors of the SERCaMP assay screened against the NCATS CANVASS Library (AID 1347390)
In short: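 SH-SY5Y cells with constitutively secreted GLuc reporter, 1000 cells/well, treated 20 h at 37C with compounds at 0.001 - 77 uM final; secreted luciferase read as luminescence after coelenterazine; Brefeldin A as positive control.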

[30] = qHTS for activators of dead-cell proteases activity screened against the NCATS CANVASS Library (AID 1347392);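 also: luminescence from protease leaking out of membrane-damaged cells cleaving impermeant substrate; 0% is about no effect; rising signal means more cytotoxicity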
In short: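 Compounds are pin-transferred onto attached HepG2 cells, giving 11 final concentrations. After 5 h at 37C, AAF-aminoluciferin reagent is added and luminescence is recorded at room temperature.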

[31] = qHTS for inhibitors of ER calcium dysfunction: SERCaMP assay screened against the NCATS CANVASS Library (AID 1347393);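 also: series mostly up to about 77 µM; % is scaled to controls: 0 for no effect and ±100 for the full control effect; lower secreted reporter signal means inhibitor of ER calcium depletion; nearly all actives have a fitted effect of over 40% in size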
In short: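 Thapsigargin-induced ER calcium depletion drives GLuc-SERCaMP secretion from SH-SY5Y cells; compounds given 16 h beforehand were scored by lowered coelenterazine luminescence after 4 h challenge.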

[32] = Vero-766 cells viability qHTS against the NCATS CANVASS Library: Counterscreen for Zika virus inhibition assay (AID 1347394)
In short: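 Vero 766 cells (1000/well), without Zika virus, were exposed to compounds for 72 h at 37C. Viability was measured by CellTiter Glo luminescence. Media-only wells served as 100% inhibition.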

[33] = qHTS for inhibitors of Wild type Zika virus screened against the NCATS CANVASS Library (AID 1347396)
In short: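 Using ATP-based luminescence (CellTiter Glo), this screen scores rescue of Vero 766 cells from wild-type Zika killing at 72 h post-infection. Compounds are tested in a concentration series.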

[34] = Redox Reaction Profiling qHTS: Assay Interference Panel against the NCATS CANVASS Library (AID 1347401);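 also: 100% = activation by 2 µM chloranil control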
In short: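 Cell-free redox surrogate: 5 uM resazurin + 200 uM DTT, 50 mM HEPES pH 7.3/50 mM NaCl; cpds pinned, 11-pt qHTS; Ex525/Em598 read t0 and t=15 min, dark.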

[35] = qHTS for inhibitors of Rabies Virus screened against the NCATS CANVASS Library (AID 1347402; calls by dose curve; also: series mostly up to about 46 µM; 0% is about no effect)
[36] = Primary qHTS for small molecule stabilizers of the endoplasmic reticulum resident proteome: Secreted ER Calcium Modulated Protein (SERCaMP) assay (AID 1508630); also: % is scaled to controls: 0 for no effect and ±100 for the full control effect
In short: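 GLuc-SERCaMP-expressing SH-SY5Y cells, pretreated 16 h with compound, are challenged with thapsigargin to empty ER calcium stores; after 4 h, coelenterazine is added directly to the medium and luminescence is imaged.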

Chain of Nuclear receptor subfamily 1 group I member 3 (Homo sapiens) (Q14994 whole entry, looked up): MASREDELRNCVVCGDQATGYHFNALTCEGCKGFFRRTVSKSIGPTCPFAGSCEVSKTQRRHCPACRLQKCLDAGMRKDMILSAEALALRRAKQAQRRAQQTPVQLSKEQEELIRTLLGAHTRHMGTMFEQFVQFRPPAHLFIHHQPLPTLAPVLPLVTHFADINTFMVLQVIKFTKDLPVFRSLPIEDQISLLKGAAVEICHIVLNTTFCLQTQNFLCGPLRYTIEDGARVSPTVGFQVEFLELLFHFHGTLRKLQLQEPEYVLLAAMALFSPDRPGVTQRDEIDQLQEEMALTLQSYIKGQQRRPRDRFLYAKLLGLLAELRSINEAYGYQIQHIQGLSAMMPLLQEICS
Chain of Luciferin 4-monooxygenase (Photinus pyralis) (P08659 whole entry, looked up): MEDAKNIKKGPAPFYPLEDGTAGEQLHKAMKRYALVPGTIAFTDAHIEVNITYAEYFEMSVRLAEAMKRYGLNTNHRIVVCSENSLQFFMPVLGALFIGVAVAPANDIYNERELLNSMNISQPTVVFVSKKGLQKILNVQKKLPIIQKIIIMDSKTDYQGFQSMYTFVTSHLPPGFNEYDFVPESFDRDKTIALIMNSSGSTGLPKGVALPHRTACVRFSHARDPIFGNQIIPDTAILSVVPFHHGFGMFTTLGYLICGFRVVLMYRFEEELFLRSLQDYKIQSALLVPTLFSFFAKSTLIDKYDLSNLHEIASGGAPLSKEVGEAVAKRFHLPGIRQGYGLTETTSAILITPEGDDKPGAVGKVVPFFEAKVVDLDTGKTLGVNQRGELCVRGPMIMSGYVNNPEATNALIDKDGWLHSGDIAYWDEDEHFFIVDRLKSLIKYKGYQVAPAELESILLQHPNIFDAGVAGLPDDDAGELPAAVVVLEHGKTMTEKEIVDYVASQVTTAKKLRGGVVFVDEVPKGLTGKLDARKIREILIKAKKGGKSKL

CC[N@@+]1([O-])C[C@]2(C)CC[C@@H](O)[C@@]34C5C[C@H]6CC[C@@]5(C(C[C@H]23)C41)[C@H](O)[C@@]6(O)CO (stereo partly specified)
active: Potency [1] 49.3 µM
inactive: Potency [2] | Potency [3] | Potency [4] | Potency [5] | Potency [6] | Potency [7] | Potency [8] | outcome [9] | Potency [10] | outcome [11] | Potency [12] | outcome [13] | Potency [14] | Potency [15] | Potency [16] | Potency [17] | Potency [18] | Potency [19] | Potency [20] | outcome [21] | Potency [22] | Potency [23] | outcome [24] | outcome [25] | Potency [26] | outcome [27] | Potency [28] | Potency [29] | Potency [30] | Potency [31] | Potency [32] | Potency [33] | Potency [34] | outcome [35]

CCCCC[C@@H](/C=C/C=C\C/C=C\C/C=C\CCCC(=O)O)OO
inactive: activity change, negative = inhibition [36] -17.3% [at 0.478 µM]
